Out of some 420,000 compounds screened, about 50,000 (12%) were called active. Not shown: some 26% with an inconclusive outcome. Calls follow the shape of the dose curve; as a rule, active = well fitted inhibition curve with a large enough effect; inconclusive = small, poorly fitted or top-dose-only effect; inactive = flat fitted curve, though single readings scatter. This excerpt belongs to a sample that is enriched for actives.
% is scaled to controls: 0 for no effect and ±100 for the full control effect; potency is read from the fitted curve at half-maximal effect.

A short description of this experiment: qHTS for Inhibitors of human tyrosyl-DNA phosphodiesterase 1 (TDP1): qHTS in cells in presence of CPT. Also: nearly all actives have a fitted effect of over 55% in size. The following applies: chicken DT40 Tdp1-/-;hTDP1 cells + 20 nM CPT, ATP luminescence, 48 h; series mostly up to 46.2 µM; activity change, negative = growth inhibition: at the top concentration. In a few lines: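 Chicken DT40 Tdp1-/- cells stably complemented with human TDP1 were seeded at 400 cells/well in medium containing 20 nM camptothecin, exposed to pin-transferred compounds, and grown at 37 °C for at least 48 hr. Viability was read as ATP luminescence.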
For orientation: In qHTS, concentration-response curves come from the screen itself.
On to `CC(Oc1ccc2c(-c3ccccc3)cc(=O)oc2c1)C(=O)NC(Cc1c[nH]c2ccccc12)C(=O)O` (stereo not given), for which the “activity change, negative = growth inhibition” value is 6.52% (inactive). On the same count and under the same terms, as for `Cc1ccc(-c2nn(-c3ccccc3)cc2C(=O)Nc2cccc(S(=O)(=O)N3CCOCC3)c2)cc1`, the figure is -25.5% (inactive); as for `Cc1nc2nc(C)c(NS(=O)(=O)c3ccc(C(C)(C)C)cc3)c(=O)n2[nH]1`, -11.1% (inactive).

`Cc1cc(C(=O)CSc2nc(N)cc(=O)[nH]2)c(C)n1CCc1ccc(Cl)cc1`: the Potency is 16.4 µM (active). With `COC(=O)c1ccc(NC(=O)CSc2nc(N)c(NC(=O)c3ccc(Br)o3)c(=O)[nH]2)cc1`, the “activity change, negative = growth inhibition” value is 1.82% (inactive). Same read-out and setting: to `CCOc1ccccc1-c1nc(CN2CCC(C(=O)N3CCOCC3)CC2)c(C)o1` belongs 3.81% (inactive); to `COc1cc(NC(=O)c2cccs2)ccc1NC(=O)c1ccccc1Cl`, -14.7% (inactive). Consider `CCOc1ccc(C2C(C(=O)Nc3ccc(Cl)cc3)=C(C)Nc3nc(C(F)(F)F)nn32)cc1` (stereo not given), for which the Potency was 13 µM (active). `COc1ccc(C(=O)COC(=O)c2c(C)noc2C)cc1Cl`: the “activity change, negative = growth inhibition” value is -17.5% (inactive). `CCOC(=O)c1ccccc1NC(=S)N1CCC(C(N)=O)CC1`: the “activity change, negative = growth inhibition” value is 1.5% (inactive). On the same count and under the same terms, as for `CN(CCN1CCOCC1)Cc1nc(-c2ccc3c(c2)OCO3)no1`, the figure is 1.76% (inactive); as for `O=C(NC(=S)Nc1ccc(Cl)c(C(=O)O)c1)c1cncc(Br)c1`, 2.05% (inactive). Take `CC(=O)Nc1ccc(NC(=O)CS(=O)(=O)c2cn(CC(=O)N3CCCCC3)c3ccccc23)cc1`: the “activity change, negative = growth inhibition” value was -10.5% (inactive).

On to `CC12CCC(C(=O)N3CCN(c4ncccn4)CC3)(c3nc4ccccc4nc31)C2(C)C` (stereo not given), for which the “activity change, negative = growth inhibition” value is -11.1% (inactive). The same measure, in the same setting: as for `CCOC(=O)c1c(NC(=S)Nc2ccccc2)sc2c1CCN(C)C2`, the figure is -6.24% (inactive). As to `Cc1ccc2[nH]c(=O)c(CN(CCCN(C)C)C(=O)Nc3cccc(Cl)c3)cc2c1`, the Potency was 20.6 µM (active). As to `COc1cc2[nH]c(=O)n(Cc3ccc(C(=O)NC4CCN(Cc5ccccc5)CC4)cc3)c(=O)c2cc1OC`, the “activity change, negative = growth inhibition” value is -25.7% (inactive). On to `CC(NC(=O)c1ccco1)C(=O)Nc1nc(-c2ccccn2)cs1` (stereo not given), for which the Potency was 5.8 µM (active). Turning to `COCCn1cnc2c1c(=O)n(Cc1ccc(Br)cc1)c(=O)n2Cc1ccccc1`, the “activity change, negative = growth inhibition” value was 0.0958% (inactive). Still for that read-out and setting: to `CCn1c(SCC(=O)c2ccc(Cl)s2)nnc1-c1cccs1` belongs -29.9% (inactive). Turning to `CC[C@]12c3[nH]c4ccc(OC)cc4c3CCN1C(=O)C(CC(=O)NCCN1CCOCC1)C[C@@H]2C(=O)N1CCN(C(=O)C2CC2)CC1` (stereo not given in full), the “activity change, negative = growth inhibition” value is -0.596% (inactive). With `O=C(NC(Cc1ccccc1)C(=O)N1CCCC(C(F)(F)F)C1)c1ccccc1` (stereo not given), the “activity change, negative = growth inhibition” value is -9.26% (inactive). For `Cc1cc2ccccc2n1CCNC(=O)c1ccc(F)cc1`, the Potency is 14.6 µM (active). Regarding `COc1ccc(CNC2CCCCC2)cc1`, the “activity change, negative = growth inhibition” value is -19.1% (inactive). On the same count and under the same terms, to `CCC(=O)N1CCCC1(C)C(=O)Nc1ccc2c(c1)CCN2C(C)=O` (stereo not given) belongs 2.65% (inactive); to `CCOC(=O)[C@]12CCC=C1N(Cc1ccco1)C(=O)[C@H](CC(=O)N1CCSCC1)C2`, -27.5% (inactive).

Turning to `COCCCn1c(=O)/c(=C/c2ccccc2OC(C)C)s/c1=C(\C#N)C(=O)Nc1ccc(C(=O)O)cc1`, the Potency is 20.6 µM (active).

With `COc1ccc(C2Sc3ccccc3NC3=C2C(=O)c2ccccc23)c(OC)c1OC` (stereo not given), the Potency is 1.84 µM (active).

With `O=C(Nc1ccc(C(=O)O)cc1)/C(=C\c1ccccc1)NC(=O)c1ccc(Br)cc1`, the “activity change, negative = growth inhibition” value was -2.66% (inactive).

Take `CC(=O)c1ccc[n+](C(C)CCC(C)[n+]2cccc(C(C)=O)c2)c1` (stereo not given): the “activity change, negative = growth inhibition” value is 22.8% (inactive). For `OC[C@H]1O[C@@H](c2nc(-c3nc(-c4ccc(F)cc4)no3)cs2)[C@H](O)[C@@H](O)[C@H]1O`, the “activity change, negative = growth inhibition” value is -1.35% (inactive). Same read-out and setting: as for `O=C(c1cccc(Cl)c1)N1CCN(CCc2ccncc2)CC1`, the figure is -15.1% (inactive). Same read-out and setting: as for `Cc1cccc(NC(=O)c2cccc(S(=O)(=O)N3CCCC3)c2)n1`, the figure is -29.7% (inactive); as for `O=C(O)CSCc1nc2ccccc2s1`, -17% (inactive); as for `O=C1CN(C(=O)COc2c(Cl)cccc2Cl)c2ccccc2N1`, -15.5% (inactive). Still for that read-out and setting: to `CN(Cc1cccs1)C(=O)Cc1c[nH]c2ccccc12` belongs -21.4% (inactive). In the case of `COc1ccccc1NC(=O)C1=C(C)Nc2nc3ccccc3n2C1c1cccs1` (stereo not given), the Potency is 4.11 µM (active). `COc1cc(C(=O)NCc2ccncc2)cc(Br)c1OCc1ccccc1`: the Potency is 18.4 µM (active). Consider `COc1ccc(C2=CC(c3cccc(OC)c3)n3nnnc3N2)cc1` (stereo not given), for which the “activity change, negative = growth inhibition” value is 0.872% (inactive). As for `O=c1oc2ccccc2c(NC2CCCCC2)c1NS(=O)(=O)c1ccc(Cl)cc1`, the “activity change, negative = growth inhibition” value is -23.5% (inactive). On the same count and under the same terms, as for `Cc1ccc(CN2COc3cc(C)c4c(oc(=O)c5ccccc54)c3C2)cc1`, the figure is -24% (inactive). Take `COC(=O)c1ccc(CSc2nnc(NC(C)C)s2)cc1`: the “activity change, negative = growth inhibition” value is -10.7% (inactive). On the same count and under the same terms, to `Cc1nc(NC(=O)C2CCCCC2)sc1C` belongs -3.4% (inactive); to `O=C(CCn1nnc2ccccc21)OCC(=O)c1ccc([N+](=O)[O-])cc1`, -22.6% (inactive).

On to `Brc1cc(Br)c(Oc2cc(Br)c(Br)cc2Br)cc1Br`, for which the “activity change, negative = growth inhibition” value was 1.97% (inactive).

`CCN(CC)CCCNC(=O)CCn1nc(-c2ccc(Cl)cc2)ccc1=O`: the “activity change, negative = growth inhibition” value is 22.6% (inactive).

Take `Nc1cc(C(=O)N2CCN(c3ccccc3Cl)CC2)ccc1N1CC2CC(C1)c1cccc(=O)n1C2` (stereo not given): the “activity change, negative = growth inhibition” value was -25.3% (inactive). Still for that read-out and setting: to `ClC1(Cl)CC1CSc1ncn[nH]1` (stereo not given) belongs 11% (inactive); to `CCC1(CC)NC(=O)N(CC(=O)OCC(=O)c2cc(C)c(C)cc2C)C1=O`, -17.4% (inactive). For `COC(C[C@H](O)CC(=O)[C@@H](C)OCc1ccccc1)OC`, the “activity change, negative = growth inhibition” value is -0.491% (inactive). As to `Cc1cc([N+](=O)[O-])c(=O)[nH]c1C`, the “activity change, negative = growth inhibition” value was -13.7% (inactive). Same read-out and setting: to `Cc1ccc(Cl)cc1NC(=O)CN1CCN(S(=O)(=O)N2CCOCC2)CC1` belongs -4.49% (inactive); to `COCCC(=O)Nc1ccc2c(c1)CN(C(=O)CCOC)CC2`, -9.78% (inactive); to `COc1cccc(-c2ccc(C#N)c(SCC(=O)NCCc3ccc(Cl)cc3)n2)c1`, -4.8% (inactive). The same measure, in the same setting: to `CN(C(=O)CN1C(=O)S/C(=C\c2ccccc2F)C1=O)C1CCS(=O)(=O)C1` (stereo not given) belongs -18.2% (inactive); to `CCCC(=O)Nc1nnc(-c2ccccc2)o1`, 0.251% (inactive). On to `CCCn1nnnc1NCc1ccc(OC)cc1`, for which the “activity change, negative = growth inhibition” value was -2.53% (inactive). On the same count and under the same terms, as for `c1ccc2sc(NN=C3CCCC3)nc2c1`, the figure is -10.2% (inactive); as for `Cc1ccc(SCCC(=O)OCC(=O)Nc2ncc(Cl)cc2Cl)cc1`, -22.8% (inactive).

Take `CCCCC1(C(=O)OCC)NC(c2ccc(O)cc2)C2C(=O)N(c3ccccc3)C(=O)C21` (stereo not given): the Potency was 14.6 µM (active). For `CCOC(=O)CN1C(=O)C(=O)c2cc(C)ccc21`, the Potency is 8.2 µM (active). For `CCCOC(=O)Cc1c(O)c2ccccc2[nH]c1=O`, the “activity change, negative = growth inhibition” value is -11.3% (inactive). For `Nc1nc(-c2ccccc2)cc(-c2ccccc2)n1`, the Potency is 16.4 µM (active). With `O=C(NCCS(=O)(=O)NCc1ccc(Cl)cc1)c1ccccc1`, the “activity change, negative = growth inhibition” value was -3.08% (inactive). Still for that read-out and setting: to `CC(=O)N1c2ccc(S(=O)(=O)N3CCC(C(=O)NC4CCCCC4C)CC3)cc2CC1C` (stereo not given) belongs 5.58% (inactive).

Values taken from PubChem BioAssay AID686979 (National Center for Advancing Translational Sciences (NCATS), 2013).
